Source: PubChem BioAssay
An excerpt weighted towards active compounds, which were near 2.5% of everything screened.
Cruzain noTriton: blocks cruzain activity in detergent-free assay | purified cruzain, Z-FR-AMC fluorescence, no detergent | 2.3% of 200,000 active | P25779 | Potency, µM, inactives show max response, negative = inhibition, hits mostly inhibitors;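 note: plate controls were enzyme without inhibitor for no effect and buffer without enzyme for full effect; nearly all actives have a fitted effect of over 40% in size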
Target sequence (P25779 123-467 limits assumed): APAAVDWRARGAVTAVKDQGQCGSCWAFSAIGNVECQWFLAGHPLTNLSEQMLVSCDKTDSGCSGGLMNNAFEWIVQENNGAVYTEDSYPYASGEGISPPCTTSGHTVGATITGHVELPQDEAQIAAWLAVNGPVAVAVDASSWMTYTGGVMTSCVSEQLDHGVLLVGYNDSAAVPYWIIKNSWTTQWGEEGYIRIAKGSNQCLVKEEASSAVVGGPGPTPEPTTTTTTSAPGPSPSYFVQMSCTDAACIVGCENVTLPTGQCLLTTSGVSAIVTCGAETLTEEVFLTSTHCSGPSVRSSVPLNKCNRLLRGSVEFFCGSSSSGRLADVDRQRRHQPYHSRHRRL
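Detergent-free condition (0.00005% Triton X-100) in acetate buffer pH 5.5 with DTT. 1.5 nM enzyme and compound were pre-mixed 15 min, then 2 uM Z-FR-AMC substrate added; reaction progress from fluorescence change between first and third reads (60 s).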
Cruzain Triton: cruzain (T. cruzi) inhibition with detergent; P25779; purified cruzain, Z-FR-AMC fluorescence, 0.01% Triton; Potency, µM, without a hit: max response, negative = inhibition, usual class: inhibitors; 0.43% of 200,000 active; AID 1478;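 note: plate controls were neutral wells for no effect and buffer without enzyme for full effect; nearly all actives have a fitted effect of over 40% in size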
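Compounds were screened in titration against cruzain (1.5 nM) with 0.01% Triton X-100 to counter colloidal aggregation. Activity was the AMC fluorescence increase over 60 s after adding 2 uM Z-FR-AMC at pH 5.5.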
Starred values were filed as active, the others as inactive; ? = inconclusive. Calls come from the whole dose curve; as a rule, active = well fitted curve in the direction sought with a large enough effect; inconclusive = small, poorly fitted or top-dose-only effect, or another doubt; inactive = no such curve, though single readings can be large; an effect the other way counts as inactive or inconclusive. Potency is the fitted concentration of half-maximal effect.

SMILES	Cruzain noTriton	Cruzain Triton
COc1ccc(-c2cc(C#N)nc(N3CCNCC3)n2)cc1	32µM*	-24%
COc1ccccc1NS(=O)(=O)c1cc(NC(=O)Nc2cccc(C)c2)ccc1N1CCCCC1	5µM*	-2%
NCCOC[C@H](N)C(=O)O	3%	3%
CCCCc1ccc(NC(=O)COc2ccc(C(=O)Nc3ccccc3C)cc2)cc1	32µM*	6%
Cc1cccc(-n2ncc3c(Nc4ccc(Oc5ccc(Cl)cc5)cc4)ncnc32)c1	25µM*	3%
COC(=O)c1cccc(-n2nnnc2SCC(=O)Nc2nc3c(s2)CCCC3)c1	?	-2%
CCOc1ccc(N2C(=O)N(Cc3ccc(C)cc3C)c3ccccc3S2(=O)=O)cc1	25µM*	0%
N#C/C(=C\c1ccc(OCc2ccc(Cl)cc2Cl)cc1)c1nc2ccccc2[nH]1	-11%	2%
NC(Cc1cc(I)c(Oc2ccc(O)c(I)c2)c(I)c1)C(=O)O (configuration not stated)	-10%	2%
Cc1ccccc1Nc1cc(C(=O)NCc2cccs2)c2ccccc2n1	?	-14%
O=C(Cc1ccc(S(=O)(=O)N2CCCCC2)s1)Nc1ccc(F)c(F)c1	1%	-9%
O=C(O)[C@H](Cc1cnc[nH]1)N1C(=O)c2ccccc2C1=O	-6%	3%
Cc1cccc(OCCSc2nc3ccccc3n2CC(=O)N2CCOCC2)c1C	-11%	-5%
COc1cc(C(=O)O/N=C2\C=CC(=O)C(C)=C2)cc(OC)c1OC	-17%	?
CN(C)c1ccc(Nc2nc3ccccc3n3nnnc23)cc1	16µM*	-8%
CCOC(=O)c1c(NC(=O)C2=C(C)NC(=S)NC2c2ccc(F)cc2F)sc(C)c1C (configuration not stated)	?	-4%
O=C(Nc1ccc2ccccc2c1)c1nn(C23CC4CC(CC(C4)C2)C3)cc1Br	10µM*	4%
CCOC(=O)c1ccc(NC(=O)CSc2nnc3c4ccccc4n(CC)c3n2)cc1	-11%	-6%
Cc1ccc(Cn2ccn(Cc3ccccc3C)c(=O)c2=O)cc1	7%	-1%
O=C1NC(=Nc2ccc(Cl)cc2)/C(=C/c2ccco2)S1	5µM*	-21%
O=[N+]([O-])c1ccc(Nc2ccccc2)cc1	-11%	-10%
O=S(=O)(c1ccc(-c2csc(Nc3ccc(F)cc3)n2)cc1)N1CCCC1	?	-3%
CCN(CC)S(=O)(=O)c1ccc(Cl)c(NC(=O)c2cc(Cl)ccc2Cl)c1	-18%	-5%
Cc1ccc(-c2cn3c(n2)sc2cc(C(=O)NC4CCCc5ccccc54)ccc23)cc1 (configuration not stated)	4%	-2%
CC(C)CCC[C@@H](C)[C@@H]1CC[C@@H]2[C@H]3CC[C@H]4C[C@@H](N)CC[C@@]4(C)[C@@H]3CC[C@]21C	7%	-2%
SMILES	Cruzain noTriton	Cruzain Triton
Cc1ccc(CN2C(=O)CN(C3CCC(C)CC3)C(=O)C2c2ccc(F)cc2)cc1 (configuration not stated)	6%	5%
CC(C)CN(CC#N)CC(C)C	3%	5%
CCOc1c(Br)cc(/C=N\NC(=O)c2ccccc2)cc1OC	-4%	-5%
Cc1cccc(NC(=O)c2cc(S(=O)(=O)N3CCN(c4ccccc4F)CC3)ccc2F)c1C	-2%	1%
CCOC(=O)c1c(NC(=O)C2C3C=CC(CC3)C2C(=O)O)sc(C)c1C (configuration not stated)	-5%	-6%
CCOC(=O)C1=C(C)N=c2s/c(=C\c3cc(OC)c(OC)c(OC)c3)c(=O)n2C1/C=C/c1ccccc1 (configuration not stated)	13%	-3%
Cc1ccc(CNS(=O)(=O)c2c(C(=O)N3CCC(C)CC3)c(C)n(C)c2C)cc1	2%	0%
O=c1c(-c2ccccc2)nc2cnc(Nc3ccccc3)nc2n1Cc1cccs1	-10%	-2%
CCOc1ccc(C(=O)Nc2cccc(-c3cc4ccccc4oc3=O)c2)cc1[N+](=O)[O-]	?	1%
Cc1ccc(C)c(NC(=O)c2cc3c([nH]c4ccccc43)c(C)n2)c1	7.9µM*	8%
Cc1cc(C)c(CN2C(=O)c3ccccc3S(=O)(=O)c3ccc(C(=O)OCC4CCCO4)cc32)c(C)c1 (configuration not stated)	13µM*	-2%
Cc1ccccc1OCC(=O)NCCc1nc2ccccc2[nH]1	3.2µM*	5µM*
NNc1nc(Nc2ccccc2)nc(N2CCCCC2)n1	13µM*	-11%
COc1ccc(NC(=O)CSc2oc(-c3cccs3)nc2S(=O)(=O)c2ccc(Br)cc2)c(OC)c1	-7%	-10%
CC(C)c1ccc(-c2c(C#N)c(N)nc(SCC(=O)N3CCCCC3)c2C#N)cc1	25µM*	4%
COc1cc(/C=C2\SC(=S)N(Nc3ccccc3)C2=O)cc(OC)c1OC	14%	-1%
Cc1nc(-c2cccc(NS(=O)(=O)c3ccc4ccccc4c3)c2)cs1	25µM*	-1%
O=C(O)C[C@H]1OCC=C2CN3CC[C@]45c6ccccc6N[C@@H]4[C@H]1[C@H]2C[C@H]35	4%	1%
COc1ccc(Cl)cc1NC(=O)CSc1ncnc2c1oc1ccccc12	16µM*	-2%
